Experimental data: PubChem BioAssay (Tox21)
Inconclusive results are not listed. Entries that show only a call come without a potency. Calls of active or inactive are those of the source. The call rests on the fitted dose curve; in most records, active means well fitted activation curve with a large enough effect in the repeat runs; inconclusive means weak or mixed curves; inactive means no such curve, though single readings can be large or run the other way.

Each compound was assayed against Nuclear receptor subfamily 1 group I member 2 (Homo sapiens) (UniProt O75469) (assay: Human pregnane X receptor (PXR) small molecule agonists, qHTS assay (AID 1346982; further: nearly all actives have a fitted effect of over 35% in size)). Conditions: PXR-Luc HepG2, CYP3A4 luciferase reporter, 24 h; series mostly up to 92.4 µM.
Method in brief: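 Cells: HepG2 stably carrying PXR-Luc. Medium held 5% charcoal-stripped FBS. Compounds in DMSO added after 5 hr plating, incubated 24 hr, then luminescence quantified with ONE-Glo.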
Potency means the concentration at half of the fitted maximal effect.

Sequence of Nuclear receptor subfamily 1 group I member 2 (Homo sapiens) (O75469 whole entry, looked up): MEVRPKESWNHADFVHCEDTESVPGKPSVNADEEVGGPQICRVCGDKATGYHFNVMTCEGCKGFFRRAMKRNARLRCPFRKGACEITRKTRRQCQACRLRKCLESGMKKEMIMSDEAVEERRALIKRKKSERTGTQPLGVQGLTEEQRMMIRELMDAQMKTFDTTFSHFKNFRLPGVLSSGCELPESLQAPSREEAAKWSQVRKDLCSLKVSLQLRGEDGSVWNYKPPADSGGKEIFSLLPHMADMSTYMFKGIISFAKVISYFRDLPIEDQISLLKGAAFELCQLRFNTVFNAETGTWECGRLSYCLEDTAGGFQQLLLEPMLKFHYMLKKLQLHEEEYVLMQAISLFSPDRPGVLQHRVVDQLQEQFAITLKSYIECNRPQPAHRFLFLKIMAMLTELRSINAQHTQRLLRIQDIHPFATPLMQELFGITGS

Structure (SMILES)	Potency
CC(=O)O[C@H]1CC[C@@]2(C)C(=CC[C@@H]3[C@@H]2CC[C@]2(C)C(C(C)=O)=CC[C@@H]32)C1	inactive
CCCCC(CC)COC(=O)COc1cc(Cl)c(Cl)cc1Cl (stereo not given)	inactive
Clc1cccc(-c2cc(Cl)cc(Cl)c2)c1	59 µM (active)
CC/C=C\CCOC(=O)C(C)C	inactive
OCCN1CCN(CCO)CC1	inactive
O=C1N(c2ccccc2)c2ccccc2C1(Cc1ccncc1)Cc1ccncc1	inactive
COc1ccccc1OCC(O)COC(N)=O (stereo not given)	inactive
C[C@]12CCC(=O)C=C1CC[C@@H]1[C@@H]2CC[C@@]2(C)[C@H]1CC[C@]2(O)C(=O)CO	inactive
CCCC1CCC(=O)O1 (stereo not given)	inactive
CC(C)S	inactive
COC(=O)C(C)O (stereo not given)	inactive
CCOc1ccc(OCC)c(Cl)c1	inactive
Cc1nc(N)nc(N)c1-c1ccc(Cl)c(Cl)c1	inactive
c1ccc(CN(CC2=NCCN2)c2ccccc2)cc1	inactive
Cc1cc2nc(N)sc2cc1C	27.6 µM (active)
O=Cc1ccc(F)c(Br)c1	inactive
NCCC(O)(P(=O)(O)O)P(=O)(O)O	inactive
CC(C)O	inactive
C1CSCCS1	27.1 µM (active)
CC(C)C(=O)OCC(C)(C)C(O)C(C)C (stereo not given)	inactive
COC(C)CCO (stereo not given)	inactive
O=C(Cl)c1cccc([N+](=O)[O-])c1	inactive
OC[C@H]1O[C@@H](O[C@H]2[C@H](O)[C@@H](O)[C@H](O)O[C@@H]2CO)[C@H](O)[C@@H](O)[C@H]1O	inactive
O=C1C=CC(=O)O1	inactive
CCCCNCCCC	inactive
